Experimental data: the supplement of paper PMC7156485
± gives the standard deviation of the averaged measurements.

tested on: HCC1569; experiment: cell number relative to DMSO (% of DMSO); higher = more cells (less growth inhibition / toxicity); conditions: concentration: 10 µM; 24 h
Outline: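 H1.0 nuclear intensity or cell number is expressed as percent of the plate control, with the median of replicates taken. HCC1569 and TDF cells were treated with compounds at 10 µM for 24 h at 37 °C, in triplicate, then fixed and immunostained for H1.0 with DAPI as a nuclear stain. HCC1569 values were smoothed to correct for positional effects.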
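Further: TDF denotes transformed human dermal fibroblasts of mesenchymal origin.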

SMILES | cell number
CCCC(CCC)C(=O)NO [N-hydroxy-2-propylpentanamide] | 100
CCCCCCCCCCCCCCCCCCCCCCCC(=O)O [Tetracosanoic acid] | 99.5
CC1(C)CCC2(C(=O)O)CCC3(C)C(=CCC4C5(C)CCC(O)C(C)(C)C5CCC43C)C2C1 (stereo unspecified) [Oleanolic acid] | 101
Cl.c1ccc(CN2CCC3(CCCc4ccccc43)CC2)cc1 [L-687,384 hydrochloride] | 103
O=C(Nc1nc2ccccc2n1CCN1CCOCC1)c1cccc([N+](=O)[O-])c1 [IRAK-1/4 Inhibitor] | 98.2
O=c1nc[nH]c2c1ncn2C1CCC(CO)O1 (stereo unspecified) [Didanosine] | 101
CCC=CCC=CCC=CCCCCCCCCCCCC(=O)O [Docosatrienoic acid] | 101 ± 2.4
CC1(NC(=O)CBr)CCC(C(C)(C)NCC(O)COc2cccc3[nH]ccc23)CC1 (racemic) | 95.8
O=c1[nH]c(=O)c2nc3ccccc3nc2[nH]1 [Alloxazine] | 101
CCCCCC(O)C=CC1=C(CC=CCCCC(=O)O)C(=O)CC1 (stereo unspecified) [Prostaglandin B2] | 109
COC(=O)c1c(C)[nH]c(C)c1C(=O)c1ccccc1Cc1ccccc1 | 102
COc1cc2c(N3CCN(C(=O)Nc4ccc(OC(C)C)cc4)CC3)ncnc2cc1OCCCN1CCCCC1 [Tandutinib] | 101
OC1C=C2CCN3Cc4cc5c(cc4C(C1O)C23)OCO5 (stereo unspecified) [Lycorine] | 67.4
Cc1ccc(C(=O)c2cc(O)c(O)c([N+](=O)[O-])c2)cc1 [Tolcapone] | 101
CCCc1cc(C(N)=S)ccn1 [Prothionamide] | 106
Cc1cc2c(OCC(CNC(C)(C)C)OC(=O)c3ccccc3)cccc2[nH]1 (stereo unspecified) [Bopindolol] | 98.1
COc1ccc(C2OCC3C(c4ccc(OC)c(OC)c4)OCC23)cc1OC (stereo unspecified) [Eudesmine] | 102
CC(C)NCC(O)COc1cccc2ccccc12 (stereo unspecified) [Propranolol] | 102
S=c1ccss1 [1,2-Dithiole-3-thione] | 101
CC(C)(C)c1cnc(CSc2cnc(NC(=O)C3CCNCC3)s2)o1 | 105
CCCCCCCCCCCCCCCCCCCCCC(=O)O [Docosanoic acid] | 101
O=c1[nH]c(=O)n([C@H]2C[C@H](O)[C@@H](CO)O2)cc1/C=C/Br [(E)-5-(2-Bromovinyl)-2'-deoxyuridine] | 104
O=C1CCc2c(ccc3ccccc23)O1 [1,2-dihydro-3H-benzo[f]chromen-3-one] | 103
CCC(C)C(=O)OC1CC(C)C=C2C=CC(C)C(CCC3CC(O)CC(=O)O3)C21 (stereo unspecified) [Lovastatin] | 99.4
CC(=O)OCC(=O)C1(O)CCC2C3CCC4=CC(=O)CCC4(C)C3C(O)CC21C (stereo unspecified) [Hydrocortisone 21-acetate] | 99.8
Nc1[nH]nc2nc3ccccc3nc12 [Cdk1/5 Inhibitor] | 99.6
